# Columns and labels:
# Format in all cases: functional
# Set-up in all cases: scale not given: direction of the effect not stated beside the values
# Settings in all cases: 30 µM
# [1] = molecular target: T1, Aspartate--tRNA(Asp/Asn) ligase (Mycobacterium tuberculosis (strain ATCC 25618 / H37Rv)) (UniProt P9WFW3); assay: Assay for Asp RNA synthetase-1 from Mycobacterium tuberculosis; note: in the data most compounds retested in dose-response had high values
# T1 sequence (whole entry): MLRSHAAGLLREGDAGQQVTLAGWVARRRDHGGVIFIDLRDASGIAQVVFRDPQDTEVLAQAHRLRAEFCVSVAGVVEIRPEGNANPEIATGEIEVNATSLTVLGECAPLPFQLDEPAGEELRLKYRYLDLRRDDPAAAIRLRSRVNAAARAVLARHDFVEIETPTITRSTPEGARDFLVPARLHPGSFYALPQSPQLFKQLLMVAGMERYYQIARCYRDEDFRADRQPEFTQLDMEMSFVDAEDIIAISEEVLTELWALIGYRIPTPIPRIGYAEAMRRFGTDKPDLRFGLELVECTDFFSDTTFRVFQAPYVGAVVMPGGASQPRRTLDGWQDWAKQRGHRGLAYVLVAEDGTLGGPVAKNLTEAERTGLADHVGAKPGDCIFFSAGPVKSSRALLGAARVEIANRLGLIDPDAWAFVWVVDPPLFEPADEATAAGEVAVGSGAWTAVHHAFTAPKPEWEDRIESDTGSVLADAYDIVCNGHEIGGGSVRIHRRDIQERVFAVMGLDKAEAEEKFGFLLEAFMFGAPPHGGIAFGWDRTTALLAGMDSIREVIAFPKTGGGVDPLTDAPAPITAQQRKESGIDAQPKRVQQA
# [2] = molecular target: Shiga toxin 2 (Escherichia coli O157:H7) (UniProt P09385+P09386); assay: E. coli 0.157:H7 Shiga Toxin SOP - stx2 screening assay
# [3] = molecular target: AMP-activated protein kinase, AMPK (Homo sapiens) (UniProt P54646+O43741+P54619+Q9UGJ0+Q9Y478+Q13131+Q9UGI9); assay: AMP-dependent Kinase enzyme assay. An in vitro enzyme assay that detects ADP turnover that is directly proportional to AMPK activity. This uses naive AMPK that is activated during the assay with MK-8722
SMILES,Percent Effect [1] [%],Percent Effect [2] [%],Percent Effect [3] [%]
O=C1OCCN1CCc1nc(-c2cc3c4c(c2)CC(=O)N4CCC3)cs1,1.61,9.08,
Cc1nnc2n1CCN(C(=O)c1cn(-c3ccccc3Cl)nn1)C2,-0.98,-42.4,
Cc1nc(NCCc2ccc(Cl)cc2)cc(C(=O)N2CCOCC2)n1,12.1,-64.7,
CC(C)NC(=O)C1CN(C(=O)c2ccc(F)cc2)CC12CCOCC2 (stereo not drawn),0.581,-56,
COc1ccc(OC)c(CN2CCCCCC2c2cccs2)c1 (stereo not drawn),-3.22,-16.4,
CC(C)c1csc(C2CCCN(C(=O)c3ncccn3)C2)n1 (stereo not drawn),-2.21,-20,
CCN1C(=O)CCCC12CCCN(C(=O)c1conc1C)C2 (stereo not drawn),-4.46,1.9,
COc1cc(CNCc2ccc(C(C)O)cc2)cc2c1OCO2 (stereo not drawn),-6.24,-48,
CN(C)C(=O)NC1COC2(CCN(C(=O)Nc3ccccc3)CC2)C1 (stereo not drawn),7.1,-15.4,
CCc1c(C)nc2n(c1=O)CC(C(=O)Nc1nccs1)CS2 (stereo not drawn),-3.8,-29.4,
CN(C(=O)Cn1nc(-c2cccs2)ccc1=O)C1CCS(=O)(=O)C1 (stereo not drawn),1.02,-35.1,
O=C(NS(=O)(=O)c1ccc2c(c1)OCCO2)c1ccc(Br)cc1F,1.56,8.44,
Nc1nc(C2CCN(C(=O)c3cscn3)CC2)cs1,2.54,-10.9,
Cc1cccc(-c2[nH]ncc2CNCC2CCN(CC(C)O)CC2)c1 (stereo not drawn),4.15,20.1,
COc1ccccc1CC(=O)NS(=O)(=O)c1ccc(C(N)=O)cc1,1.21,7.74,
CC(C)n1[nH]c(=O)c2c1NC(=O)CC2c1cccc(OC(F)F)c1 (stereo not drawn),0.474,-12.1,
Cn1cccc1CCC(=O)N1CCC2(CC1)c1ccccc1CC2O (stereo not drawn),2.11,-22.3,
CNC(=O)C1CCN(C(=O)CCn2cccn2)CC1,6.32,26,
COc1ncnc(N)c1CNCCc1ccccc1,,,-4.78
CNC(=O)C1(CCCc2ccncc2)CCCN1 (stereo not drawn),4.78,1.85,
COCCN1CCC(NCc2cccnc2)C1 (stereo not drawn),4.4,15.8,
CCc1cccc(NC(=O)CCN2CC=C(c3cnn(C)c3)CC2)c1,,,11.6
c1cnn(-c2ccc(CN3CCOC(Cn4cncn4)C3)cc2)c1 (stereo not drawn),4.05,9.62,
CC(C)(C)c1cc(=O)[nH]c(C2(N)CCCC2)n1,,,3.52
CCn1cnnc1C1CCN(C(=O)c2cccc3c2ccn3C)CC1,-3.52,-25.8,
O=C(c1cc2ccccc2[nH]c1=O)N1CCC2(CCCNC2)C1 (stereo not drawn),,,16.8
COc1ncccc1NC(=O)C1CCN(S(C)(=O)=O)CC1,-1.61,-91.6,

SMILES,Percent Effect [1] [%],Percent Effect [2] [%],Percent Effect [3] [%]
CC(C)c1nccn1C1CCCN(C(=O)c2cnc[nH]2)C1 (stereo not drawn),-0.983,-3.33,
Cc1ccc(NC(=O)CNC(C)Cc2ccsc2)cc1F (stereo not drawn),,,-6.2
Cc1nccn1C1CCCN(C(=O)c2ccc(N3CCCC3)nn2)C1 (stereo not drawn),2.5,17.8,
CCCc1nc(C(=O)N[C@H]2COC[C@@H]2N2CCN(C)CC2)cs1,,,-1.36
Cc1nccnc1N1CC[C@@H](NC(=O)c2cnccn2)[C@H](O)C1,3.96,-24.4,
COCCOc1ccccc1CNCc1c(C)nn(C)c1N(C)C,2.62,23.1,
CC(C)c1cc(N2CCCC3(CCN(C)C3)C2)ncn1 (stereo not drawn),,,1.53
O=C(NCCc1ccccc1)C1CCC(Cn2cnnn2)CC1 (stereo not drawn),-4.3,-20.1,
O=C(NCCOc1cccc(Cl)c1Cl)N1CCC2(CC1)OCCO2,,,1.62
O=C(c1cc(C2CC2)on1)N1CCCC(n2cncn2)C1 (stereo not drawn),-0.789,-16.7,
CCCNC(=O)c1cnc(N(C)C)nc1COC,-0.929,-6.54,
CC(=O)N1CCCn2nc(CNS(=O)(=O)N3CCCCCC3)cc2C1,-7.71,-4.22,
Cc1cc(O)c(OCC(=O)/N=c2\[nH]cc(C)s2)cn1,-2.4,-6.58,
CCN(C)S(=O)(=O)N(CC)Cc1ccc2c(c1)OCO2,3.49,12.6,
Cc1cc(N2CCC(NC(=O)C3CC3)CC2)nc(-c2ccncc2)n1,0.463,-21.4,
CC(C)[C@@H]1CN(C(=O)C2(c3ccccc3)CCN(C)CC2)C[C@H]1C(=O)O,,,3.48
Cc1nn(C)c2nc(N3CCCCC3c3cccnc3)sc12 (stereo not drawn),,,-3.14
COc1ccc(CNCc2ccnc(N3CCCCC3)c2)cc1OC,-2.15,-57.5,
c1cc2nc(C3CCN(CC4CC4)CC3)nn2cc1N1CCCC1,-1.69,-3.75,
O=C(CC1CCCC1)NCCn1ccc(-c2ccccn2)n1,-4.3,-5.4,
CSCCC(CO)NC(=O)c1sc(-c2ccccc2Cl)nc1C (stereo not drawn),-2.58,-30.8,
Cc1cc(C2CCCN(CCc3ccccn3)C2)n[nH]1 (stereo not drawn),-5.34,-1.21,
CCc1nc(C2CCCN2CCCS(=O)(=O)c2ccccc2)no1 (stereo not drawn),-4.39,-9.14,
Cc1cnn(CCNCc2ccccc2Oc2cccnc2)c1,10.1,-15.5,
CC(C)c1nc(C2CCCN2CC(=O)N2CCNC2=O)no1 (stereo not drawn),1.61,-10.5,
Cc1cnn(CC2CCCN2CCc2nc3ccccc3c(=O)[nH]2)c1 (stereo not drawn),-3.23,2.14,
Cc1cnn(CC2CCCN2C(=O)CCc2nc3ccccc3[nH]2)c1 (stereo not drawn),-0.857,-31.6,

# From ChEMBL document CHEMBL3988442, “University of Dundee, Small-Polar-MMV Screening Library” (2021)
